Compounds with a hit are over-represented: about 1.2% of the library has one in this group of screens.
gsp ag = activates gsp, the McCune-Albright syndrome mutation | gsp mutant cells, cAMP HTRF, 30 min | Potency, µM (series often up to 76.9 µM), hits mostly activators | 340,000 compounds, 0.13% hits; active = well fitted activation curve with a large enough effect; inconclusive = small, poorly fitted or top-dose-only effect, or another doubt; inactive = no such curve, though single readings can be large or run the other way; cell line not stated here;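 also: phosphodiesterase inhibitor Ro 20-1724 added with compounds to block cAMP breakdown; nearly all actives have a fitted effect of over 60% in size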
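Cells stably selected in G418 were plated at 2000/well, grown 16-24 hr, then given compounds in DMSO with the PDE inhibitor […] (300 uM solution added) for 30 min at 37C; cAMP was read by HTRF.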
gsp antag = antagonizes gsp, the McCune-Albright syndrome mutation; Potency, µM (top dose mostly 76.9 µM), usual class: inhibitors; 340,000 compounds, 0.4% hits; gsp-mutant cells, cAMP HTRF, 30 min; calls by dose curve; cell line not stated here;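 also: intracellular cAMP measured with PDE inhibitor Ro 20-1724 present during compound exposure; nearly all actives have a fitted effect of over 65% in size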
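Measurement of cellular cAMP by homogeneous time-resolved fluorescence following a 30 min compound exposure at 37C. The PDE inhibitor […] was present throughout; the assay buffer was DPBS with 0.05% BSA and 0.005% Tween 20.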
CCT chaperon mod = cytosolic chaperonin activity modulation. purified chaperonin ATPase assay, HTRF ADP detection, 30 min. activity change, % (concentration not given with the values), hits read low. 360,000 compounds, 0.3% hits. AID 651819; in the data active = activity change below about -30%
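We incubate TRiC, 40 or 20 nM final, with library compounds at 76 uM and 10 uM ATP for 30 min at 37 °C. ADP formed is detected with Transcreener HTRF reagents after 30 min at room temperature.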
TSHR antag = human thyrotropin receptor antagonism | TSHR-expressing cells, TSH-stimulated cAMP HTRF, 2 h; stronger effect = lower value | activity change, negative = inhibition, % at 11.5 µM | 330,000 compounds, 0.2% hits | AID 504810;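 active = activity change below a set negative limit, meaning inhibition stronger than a set level, cut at about -70% in these data; inconclusive = activity change between two set negative limits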
Target sequence (P16473 whole entry, looked up): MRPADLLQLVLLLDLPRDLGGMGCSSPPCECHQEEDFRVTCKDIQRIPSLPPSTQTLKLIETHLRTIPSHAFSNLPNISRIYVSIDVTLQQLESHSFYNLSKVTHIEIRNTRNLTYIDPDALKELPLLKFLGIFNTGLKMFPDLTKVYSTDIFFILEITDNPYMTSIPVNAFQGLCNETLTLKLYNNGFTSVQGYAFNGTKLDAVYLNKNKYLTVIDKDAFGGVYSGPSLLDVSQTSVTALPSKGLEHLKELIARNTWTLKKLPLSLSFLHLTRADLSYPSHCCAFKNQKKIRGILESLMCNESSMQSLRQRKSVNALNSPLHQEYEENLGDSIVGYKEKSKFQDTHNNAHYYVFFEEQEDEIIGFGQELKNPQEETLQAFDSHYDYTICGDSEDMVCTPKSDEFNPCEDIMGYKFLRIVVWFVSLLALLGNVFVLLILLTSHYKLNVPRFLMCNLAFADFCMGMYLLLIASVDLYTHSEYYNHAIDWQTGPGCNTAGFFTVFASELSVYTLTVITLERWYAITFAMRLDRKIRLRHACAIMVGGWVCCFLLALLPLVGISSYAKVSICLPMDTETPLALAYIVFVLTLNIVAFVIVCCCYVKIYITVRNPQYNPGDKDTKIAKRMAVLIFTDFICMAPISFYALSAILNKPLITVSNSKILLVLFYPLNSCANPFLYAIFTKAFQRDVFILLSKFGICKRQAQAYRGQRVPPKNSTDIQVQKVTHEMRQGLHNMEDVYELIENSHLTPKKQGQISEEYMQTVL
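TSHR-expressing cells, 200/well, pre-treated with compound, then stimulated with EC80 TSH (4nM final) for 2 hours at 37 deg C. cAMP measured by competitive HTRF: anti-cAMP cryptate antibody in lysis buffer plus cAMP-d2, read after 30 minutes at room temperature.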
MmCpn inh = inhibitors of Methanococcus maripaludis chaperonin TRiC (MmCpn) | purified Mm-Cpn ATPase, ADP Transcreener TR-FRET | Potency, µM (highest dose often 76.9 µM), most hits filed as inhibitors | 330,000 compounds, 0.031% hits | AID 504842; active = well fitted inhibition curve with a large enough effect; inconclusive = small, poorly fitted or top-dose-only effect; also: nearly all actives have a fitted effect of over 80% in size
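Measured: ADP formation by purified Mm-CPN. Conditions: 25 nM protein, 10 uM ATP, Tris pH 7.4 with Mg2+, K+ and DTT, 37°C for 30 min. Detection: Transcreener HTRF after 30 min at room temperature.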
uPA generation = inhibitors of cell surface uPA generation; cell surface uPA generation assay, qHTS; Potency, µM (series often up to 38.3 µM), actives largely listed as inhibitors; 330,000 compounds, 0.31% hits; AID 540303; active = well fitted inhibition curve with a large enough effect; inconclusive = small, poorly fitted or top-dose-only effect; inactive = no such curve, though single readings can be large or run the other way; tested in mouse RAW 264.7 cells; also: nearly all actives have a fitted effect of over 55% in size
Of the large screens only hits and unclear results are named; the others gave an inactive call.

CCc1ccc(NC(=O)C2CCCN(S(=O)(=O)c3ccc4[nH]c(=O)ccc4c3)C2)cc1 (centres undefined)	CCT chaperon mod -71
CCCCNCCCCOc1ccccc1	CCT chaperon mod -90
Cc1ccc(-c2nnc(N3CCCCCC3)c3ccccc23)cc1	gsp antag inconclusive (no result: uPA generation)
O=C(Cc1ccc(Cl)cc1)Nc1ccccc1N1CCN(C(=O)c2ccccc2)CC1	gsp antag 28µM
O=C(CCCCCn1c(=S)[nH]c2ccc(N3CCOCC3)cc2c1=O)NCc1ccc2c(c1)OCO2	CCT chaperon mod -57.0
O=C(OCc1nnc(-c2ccccc2)o1)c1cn(-c2ccccc2)nc1-c1ccccc1	none
C/C(=N\NC(=O)CSCc1ccccc1Cl)c1cc(O)ccc1O	uPA generation 2.5µM
CC(C)(C)n1nnnc1C(c1cccs1)N(Cc1cccnc1)Cc1ccccc1Cl (centres undefined)	none
O=C(N/N=C/c1cc(Cl)c(O)c(Cl)c1)c1cc2c(ccc3ccccc32)o1	gsp ag inconclusive, gsp antag 32µM
COC(=O)c1ccc(OC(=O)CS(=O)c2ccccc2[N+](=O)[O-])cc1 (centres undefined)	none
O=C(NCc1ccco1)c1cccc(S(=O)(=O)N2CCN(Cc3ccccc3)CC2)c1	none
CCC(NS(=O)(=O)c1cn(C)nc1C)c1ccccc1 (centres undefined)	CCT chaperon mod -31
CCOc1ccccc1NC(=O)CSc1nnnn1C1CCCC1	none
COC1=CC(=O)c2ccccc2C1=O	uPA generation 5µM (no result: gsp ag)
COc1ccc(OCc2cc(C(=O)N(C)Cc3cc(C4CC4)n[nH]3)no2)c(Cl)c1	none
COc1ccccc1C(=O)Nc1nc2cc3c(cc2s1)OCCO3	uPA generation 2.82µM
CCCCN(CC)CCNC(=O)c1cc2c(C)nc3ccccc3c2o1	uPA generation inconclusive
Cc1ccc(-c2c(C(=O)N/N=C/c3ccc4c(c3)OCO4)nnn2-c2nonc2N)cc1	gsp antag 25µM
COc1ccc(NC(=O)O/N=C/c2ccccc2Cl)cc1	uPA generation inconclusive
Cc1nn(-c2cccc(Cl)c2)c2c1C(c1cccnc1)C(C#N)=C(N)O2 (centres undefined)	gsp ag inconclusive
Cc1ccc(C(C)C)c(OCC(=O)Nc2cccc(S(=O)(=O)NC3=NCCCCC3)c2)c1	CCT chaperon mod -36
COc1cc(C(=O)N(Cc2ccco2)Cc2cc3ccccc3[nH]c2=O)cc(OC)c1OC	none (no result: uPA generation)
O=S1(=O)CCN2C(Cc3ccc(SC(F)F)cc3)=CSC2=N1	gsp ag inconclusive, gsp antag 32µM
Cn1cccc1/C=N/n1c(-c2ccc(Cl)cc2Cl)n[nH]c1=S	none
CCO[C@@H]1OC(C(=O)NCc2nc3ccccc3[nH]2)=C[C@H](C2CC2)[C@H]1CCCO	uPA generation 4.47µM (no result: MmCpn inh)
CCC(c1nnnn1-c1ccc2c(c1)OCCO2)N1CCN(c2ccc(OC)cc2)CC1 (centres undefined)	none (no result: gsp ag, gsp antag, TSHR antag, MmCpn inh, uPA generation)
CCOc1cccc(N2C(=O)CC(N3CCC(C(N)=O)(N4CCCCC4)CC3)C2=O)c1 (centres undefined)	none
CCOC(=O)CSc1nc(-c2ccccn2)ncc1OC	none
CC(C)(C)C(=O)C1=C(O)C(=O)N(Cc2ccccc2)C1c1ccccc1Cl (centres undefined)	gsp ag inconclusive, uPA generation 10µM
CCOC(=O)C1CCCN(C(=O)c2ccccc2NC(=O)C2=C(C)OCCS2)C1 (centres undefined)	gsp ag inconclusive
O=S(=O)(Nc1ccc2c3c(cccc13)CC2)c1ccc(F)cc1	none
COc1cc(C(=O)NC(=S)Nc2ccc(Cc3ccncc3)cc2)cc(OC)c1OC	gsp antag 32µM
CC#CCN1c2ccccc2[C@]23C[C@@H](C(=O)OC)N(C(=O)c4cc(C)oc4C)C2=NC(C(=O)OC)=C(C(=O)OC)[C@H]13	uPA generation inconclusive (no result: gsp ag)
O=[N+]([O-])c1c(Nc2ccccc2O)ccc2nonc12	none
COc1cc(COC(=O)c2cnc(C)cn2)c(OC)cc1Br	CCT chaperon mod -52
O=C(CS(=O)c1ccc(C(F)(F)F)cc1[N+](=O)[O-])Oc1ccccc1 (centres undefined)	TSHR antag -70.7
CCNc1oc(/C=C/c2ccc(OCC)cc2)nc1C#N	uPA generation 3.16µM

High-throughput results deposited in PubChem BioAssay by National Center for Advancing Translational Sciences (NCATS).
